# The full list was thinned out, with hits kept by preference.
# CHX counter = counter-screen hit for Shiga toxin inhibitors, cycloheximide; cell reporter, cycloheximide protein synthesis inhibition counterscreen; AID 2314; max response, %; actives 12% (n = 300,000); in the data active means max response mostly above about 13%, no sharp cut-off; inactive means mostly below about 14%; further: read at 38.3 µM for the half of the compounds with a filed dose; 0% is about no effect
# Shiga inhibitor = inhibitors of Shiga toxin in Vero cells. Vero cells, Shiga toxin protein synthesis inhibition reporter. inhibition, % at 38.7 µM. actives 9.2% (n = 290,000); in the data active means inhibition mostly above about 28%, no sharp cut-off; inactive means mostly below about 43%; further: 0% is about no effect
# AMA1-RON2 inh = disrupts binding of P. falciparum AMA1 to RON2; AlphaScreen AMA1-biotinylated RON2 peptide binding; Potency, µM (titrated, usually from 58.2 µM), without a hit: top-dose activity change, negative = inhibition, most hits filed as inhibitors; actives 0.2% (n = 360,000);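 further: potency means the concentration at half of the fitted maximal effect; 0% = vehicle wells and -100% = peptide control; nearly all actives have a fitted effect of over 45% in size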
#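 AMA1 (3D7) with his tag at 25 nM final met compounds first, then biotinylated RON2 peptide at 25 nM; detection used donor plus acceptor beads, 10 µg/mL apiece, read by AlphaScreen after 30 min at room temperature.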
# AmpC inh no detg = AmpC beta-lactamase inhibition without detergent; Potency, µM (series often up to 57.1 µM), for the others: at the highest dose activity change, negative = inhibition, most hits filed as inhibitors; P00811; AmpC nitrocefin hydrolysis, absorbance 480 nm, 0.0001% Triton; AID 485341; actives 0.52% (n = 330,000);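 further: potency means the concentration at half of the fitted maximal effect; plate controls were no compound for no effect and no enzyme for full effect; nearly all actives have a fitted effect of over 20% in size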
# Target sequence (P00811 whole entry, looked up): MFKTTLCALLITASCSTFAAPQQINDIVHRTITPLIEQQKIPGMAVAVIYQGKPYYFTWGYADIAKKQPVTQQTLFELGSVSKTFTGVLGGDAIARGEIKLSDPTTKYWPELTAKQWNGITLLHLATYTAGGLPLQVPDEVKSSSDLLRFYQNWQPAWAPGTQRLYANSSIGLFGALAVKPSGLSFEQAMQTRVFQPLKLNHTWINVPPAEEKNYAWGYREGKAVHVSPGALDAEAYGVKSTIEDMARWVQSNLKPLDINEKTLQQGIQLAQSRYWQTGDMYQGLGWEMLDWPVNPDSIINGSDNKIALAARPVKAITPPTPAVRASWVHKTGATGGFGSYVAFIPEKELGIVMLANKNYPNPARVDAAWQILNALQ
#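 AmpC (5.3 nM in the dispensed reagent) in 20 mM phosphate pH 7.0 with 0.01% (detergent screen) or 0.0001% Triton X-100 was preincubated with compounds for 15 min at room temperature. Nitrocefin was then added from an 800 uM solution, and hydrolysis was followed at 480 nm.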
# SARS PLpro yeast = blocks SARS-CoV papain-like protease in a yeast assay; S. cerevisiae expressing SARS-CoV PLpro, growth rescue; Potency, µM (titrated, usually from 32.9 µM), for the others: at the top dose activity, positive = growth rescue, most hits filed as activators; actives 0.19% (n = 330,000); AID 485353; calls by dose curve; further: potency means the concentration at half of the fitted maximal effect; 0% is about no effect; nearly all actives have a fitted effect of over 55% in size
# AmpC inh detg = inhibitors of E. coli AmpC beta-lactamase with detergent; P00811; AmpC hydrolysis of nitrocefin, absorbance 480 nm, 0.01% Triton; Potency, µM (doses to about 114 µM), for the others: top-dose activity change, negative = inhibition, usual class: inhibitors; actives 0.041% (n = 370,000); AID 485294;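 further: potency means the concentration at half of the fitted maximal effect; 0% = no-compound wells and -100% = no-enzyme wells; nearly all actives have a fitted effect of over 25% in size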
#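 AmpC (5.3 nM in the dispensed reagent) in 20 mM phosphate pH 7.0 with 0.01% (detergent screen) or 0.0001% Triton X-100 was preincubated with compounds for 15 min at room temperature. Nitrocefin was then added from an 800 uM solution, and hydrolysis was followed at 480 nm.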
# * = called active by the depositor; ? = inconclusive; . = not tested or not shown; [ ] = remark or other dose. Unless noted, the call rests on the fitted dose curve; in most records, active means well fitted curve in the direction sought with a large enough effect; inconclusive means small, poorly fitted or top-dose-only effect, or another doubt; inactive means no such curve, though single readings can be large; an effect the other way counts as inactive or inconclusive.
SMILES,CHX counter,Shiga inhibitor,AMA1-RON2 inh,AmpC inh no detg,SARS PLpro yeast,AmpC inh detg
CN(C(=O)COC(=O)c1n[nH]c(=O)c2ccccc12)c1ccccc1,.,.,-0.1%,-16.2%,-5.8%,0.9%
N#CCSc1nc(-c2ccccc2)cs1,29.6*,49.8*,10.2%,?,-5.7%,-4.9%
O=C(Nc1ccc2c(c1)OCO2)c1cc(-c2ccc(Br)cc2)on1,.,.,.,.,.,29.6%
Cc1cc(C(=O)N2CCC2(C)C(=O)Nc2cc(C(C)(C)C)nn2C)nn1C (configuration not stated),.,.,6.2%,.,.,.
CCC(=O)c1ccc(O)cc1,-0.4,-7.4,1.1%,-5.1%,-3.3%,-2.5%
Clc1ccc(/C=N/Nc2nc(Cl)nc3ccccc23)cc1,22.6,132.3,55.0%,17.8µM*,-9.2%,9.3%
CC(OC(=O)C1=Cc2ccccc2OC1)C(=O)NC1CCCC1 (configuration not stated),-0.9,14.1,-15.0%,0.159µM*,-0.6%,2.2%
Clc1ccc(N=C2SCC3CCCCN23)cc1 (configuration not stated),70.1*,76.6*,10.5%,11.6%,-12.7%,0.9%
CN(CC(=O)N1CCCCCC1)S(=O)(=O)c1ccccc1,34.5*,68.5*,-3.5%,1.9%,-5.0%,4.2%
Cc1c(C)n(C)c2ccc(C(=O)NCCc3ccco3)cc12,38.6*,69.1*,-23.8%,-13.1%,-7.7%,-10.2%
C/C(Cn1nnc([N+](=O)[O-])n1)=N\NC(=O)c1ccccc1O,32.4*,51.7*,70.7%,-30.3%,-3.4%,4.0%
Cc1ccc(NC(=O)COc2ccccc2)cc1Cl,16.9*,102.0*,36.7%,-20.9%,-7.0%,-0.8%
CCn1c(-c2ccccc2)c[nH]c1=S,-3.4,-19.6,-2.4%,-9.9%,23.9%,-15.0%
O=C(N/N=C\c1ccc(Oc2ccccc2)cc1)c1csnn1,46.5*,97.2*,11.7%,-11.9%,2.3%,-7.3%
CN(c1ccc(OCC(=O)Nc2nc(-c3ccccc3)cs2)cc1)S(=O)(=O)c1ccc(F)cc1,-1.8,-7.6,-4.9%,-17.3%,0.8%,-1.1%
COC(=O)c1ccc(NC(=O)C2CC(=O)N(c3cc(C)ccc3C)C2)cc1 (configuration not stated),-1.5,-8.0,-4.0%,32.1%,3.4%,-4.2%
CCCN1C(=O)c2cc(C(=O)Nc3ccccc3CC)ccc2C1O (configuration not stated),-5.2,-6.2,6.0%,-2.7%,-2.6%,-13.0%
C/C(=N\N=C\c1ccccc1)c1nnn(-c2nonc2N)c1C,18.6*,40.7,-6.2%,-11.3%,0.9%,1.7%
CC(C)Oc1ccc(C(=O)N2CCCCC2CCN2CCCCC2)cc1 (configuration not stated),.,.,.,.,.,7.4%
Cc1ccc(C2CC(c3ccccc3)=NN2c2ccccc2)o1 (configuration not stated),21.3*,63.8*,-16.5%,-36.6%,-17.7%,-3.7%
Cc1ccc(S(=O)(=O)N(C)CC(=O)N2CCCCCCC2)cc1,.,.,4.7%,-9.6%,-3.9%,-4.9%
Cc1noc(C(=O)Nc2ccccc2C(F)(F)F)c1Cl,10.2,15.6,0.4%,0.6%,-3.0%,-14.5%
COc1ccccc1CNC(=O)C1COc2ccccc2O1 (configuration not stated),30.1*,42.9*,-2.3%,-14.8%,-4.6%,0.8%
CCCCC(=O)Nc1c(C(=O)N2CCN(c3ccccc3)CC2)oc2ccccc12,.,.,.,.,.,23.0%
COc1ccccc1N1CCN(C(=O)/C=C/c2ccco2)CC1,28.0*,37.1*,-5.9%,2.5%,-4.7%,-12.9%
SMILES,CHX counter,Shiga inhibitor,AMA1-RON2 inh,AmpC inh no detg,SARS PLpro yeast,AmpC inh detg
O=C(CSc1ncnc2ccccc12)c1ccco1,25.1*,56.6,60.4%,-21.4%,0.3%,3.1%
CCC(=O)Nc1ccc(NC(=O)CCc2ccccc2)cn1,-2.9,.,-1.4%,-16.5%,-7.6%,-10.1%
COc1ccc(CC(=O)Nc2c(C(=O)N3CCN(c4ccccc4F)CC3)oc3ccccc23)cc1OC,.,.,.,.,.,15.6%
O=C1/C(=C/c2cccnc2)SC(=S)N1CC1CCCO1 (configuration not stated),-2.0,12.0,-0.2%,-9.0%[11.4 µM],-0.9%,?
CCC(=O)Nc1sc2c(c1C#N)CCCCC2,36.5*,72.3*,0.0%,-13.9%,-5.2%,?
Cc1c(C(=O)N2CCN(C)CC2)oc2ccc(Br)cc12,33.4*,46.3*,-9.3%,90.7%,-1.0%,-11.5%
COc1cccc(S(=O)(=O)NCc2ccc(C(=O)NCC3CCCO3)cc2)c1 (configuration not stated),22.0,45.5*,-0.5%,-7.9%,15.0%,?
CCN(CC)C(=O)COCc1cc(-c2ccc3c(c2)OCO3)on1,20.7*,42.2,-7.9%,2.2%,0.8%,-6.7%
CCOC(=O)c1cccc(S(=O)(=O)N2CCCC2)c1,-2.2,-0.6,-3.5%,-6.1%,8.3%,-3.7%
Cc1ccc(C(=O)CSc2nccn2-c2ccccc2)cc1,48.9*,143.3*,-5.1%,-4.0%,-7.1%,-3.4%
CN1CCN(C(=O)c2ccc(-c3ccccc3)cc2)CC1,9.4,26.1,-5.6%,14.5%,5.6%,-3.3%
CCC(C)NC(=O)c1cc(-c2ccc3c(c2)OCO3)on1 (configuration not stated),38.2*,56.8*,-6.9%,1.1%,-0.4%,-8.4%
COc1ccc(CCN)cc1OC,-3.5,16.3,5.7%,10.7%,2.4%,-3.7%
CC(=O)c1cc2ccccc2oc1=O,.,.,-7.0%,-16.4%,-1.4%,4.9%
Cc1ccc(-c2ccc(SCC(=O)Nc3nonc3C)nn2)cc1,26.8*,41.8*,1.5%,-32.2%,-5.9%,0.2%
Cc1nc(Cl)sc1C(=O)Nc1ccc(F)cc1,.,.,1.4%,.,.,.
CCN1CCc2c(sc(NC(=O)c3ccc(S(=O)(=O)N(CCOC)CCOC)cc3)c2C(N)=O)C1,.,.,.,.,.,6.2%
COc1ccc(/C=C/C(=O)c2ccc(C(=O)/C=C/c3ccc(OC)c(OC)c3)cc2)cc1OC,27.9*,20.0,-5.8%,16.0%,0.4%,-4.9%
CNc1cc([N+](=O)[O-])ccc1OCc1ccccc1,27.2*,89.5*,20.2%,-19.7%,-5.0%,4.6%
O=C(NCCc1ccc(Cl)cc1)C1COc2ccccc2O1 (configuration not stated),12.7*,-2.9,5.6%,-15.7%,-14.1%,-3.9%
CC(C)CC(=O)NC(=S)Nc1ccccc1F,15.1,26.8,-17.3%,.,.,-9.0%
COc1ccc(/C(N)=N/OC(=O)c2ccco2)cc1,7.1,21.0,10.3%,-6.9%,-4.3%,?
COc1cc(Cl)c(C)cc1NC(=O)CSc1sc2c(O)cc(=O)[nH]c2c1C#N,-2.2,-10.6,-8.0%,1.58µM*,3.2%,-4.1%
COc1ccc(NC(=O)CC(c2ccccc2)c2ccco2)cc1 (configuration not stated),14.9,31.2,-2.1%,-58.8%,-0.8%,-1.7%
O=C(Nc1sc2c(c1C(=O)NC1CCCCC1)CCC2)c1ccco1,15.9,25.8,8.4%,.,.,-2.3%
